# Reference: PubChem BioAssay AID828 (The Scripps Research Institute Molecular Screening Center, 2007)
# In all, about 140,000 compounds went through this assay and about 550 (0.39%) were called active. The sample as a whole holds a higher share of actives than the screen did. A number with no mark means an inactive call. Rule as the data show it: active = inhibition above about 27%; inactive = the rest.
# Molecular target: Galanin receptor type 2 (Homo sapiens) (UniProt O43603)
# Assay: blockers of human galanin receptor 2 – cell-based, primary screen (AID 828);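 also: cells stimulated with galanin 1-16 at roughly its EC80; 0% = agonist challenge control and 100% = basal control without agonist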
# Details: GALR2-expressing cells, antagonist mode; at 4 µM; active compounds read high
# Chain of Galanin receptor type 2 (Homo sapiens) (O43603 whole entry, looked up): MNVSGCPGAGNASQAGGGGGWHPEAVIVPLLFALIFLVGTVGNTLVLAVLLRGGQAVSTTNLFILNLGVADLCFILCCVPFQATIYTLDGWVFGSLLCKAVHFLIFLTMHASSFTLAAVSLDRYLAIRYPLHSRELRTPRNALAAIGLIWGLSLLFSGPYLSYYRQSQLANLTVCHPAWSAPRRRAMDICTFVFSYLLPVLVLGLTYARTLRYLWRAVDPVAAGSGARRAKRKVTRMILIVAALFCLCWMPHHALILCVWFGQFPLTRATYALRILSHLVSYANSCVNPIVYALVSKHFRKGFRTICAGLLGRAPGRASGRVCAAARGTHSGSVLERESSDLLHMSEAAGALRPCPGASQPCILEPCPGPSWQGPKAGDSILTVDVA
row,SMILES,inhibition
1,COc1ccc(/C=N/OCC(=O)N(Cc2ccccc2)c2ccccc2C(=O)O)cc1,2.54%
2,COc1ccccc1-c1nnc(NC(=O)c2cccc(N3C(=O)CCC3=O)c2)o1,-8.68%
3,CC(Sc1nc(-c2ccccc2)cc(C(F)(F)F)n1)C(=O)Nc1ccc2c(c1)OCO2 (stereo unspecified),0.9%
4,O=C(Nc1ccccc1)c1nnsc1S(=O)(=O)c1ccc(Cl)cc1,42.4% (active)
5,CCc1ccc(C2C(C#N)=C(N)N(N(C)C)C3=C2C(=O)CCC3)s1 (stereo unspecified),-4.14%
6,CC(=O)Nc1ccc(NC(=O)C(C)OC(=O)c2ccccc2C(=O)c2ccc(Cl)c([N+](=O)[O-])c2)cc1 (stereo unspecified),25.8%
7,CCOC(=O)/C(N=Nc1cc(C(=O)O)cc(C(=O)O)c1)=C(\O)CCl,-4.09%
8,O=C(CNC(=O)OCc1ccccc1)Oc1cc2oc(=O)cc(-c3ccccc3)c2cc1Cl,31.1% (active)
9,Cc1c(C(=O)Nc2cccc(-c3nnc4n3CCCCC4)c2)oc2ccccc12,-1.52%
10,N=C1C(=O)OCC1c1ccccc1NC(=O)CN1CCCCC1 (stereo unspecified),0.12%
11,Cc1ccc2nc(-c3cccnc3)c(NC3CCCC3)n2c1,21.2%
12,O=[N+]([O-])c1ccc(N2CCN(S(=O)(=O)c3ccccc3)CC2)cc1N1CCc2ccccc2C1,1.38%
13,CNC(=O)c1ccsc1NC(=O)c1ccc(S(=O)(=O)N2CCOCC2)cc1,-4.99%
14,CN(C)CCNC(CC(=O)Nc1ccc(Cl)c(Cl)c1)C(=O)O (stereo unspecified),-5.57%
15,O=c1c2c(ncn1Cc1ccccc1)nc1n2CCC1,11.2%
16,O=C(Cc1ccccc1)NNC1CC(=O)N(c2ccc(Br)cc2)C1=O (stereo unspecified),-17.6%
17,COC(=O)Cc1ccc(N(Cc2ccccc2F)S(=O)(=O)c2ccc(Br)cc2)cc1,-3.96%
18,Cc1ccc(C(=O)NC(=S)Nc2ccc3[nH]c(=O)[nH]c3c2)cc1C,-6.84%
19,Cc1ccc(NN=C2C(=O)OC(C)(C)OC2=O)c(C)c1,4.74%
20,CCOc1ccc(S(=O)(=O)N(CC(=O)NCC(F)(F)F)Cc2ccco2)cc1,-7%
21,Cc1cc(N2CCN(Cc3ccc4c(c3)OCO4)CC2)n2ncnc2n1,-5.12%
22,COc1cc(C(=O)NCc2nnc(SCC(=O)Nc3nc4ccc(C)cc4s3)o2)cc(OC)c1OC,-19.9%
23,Cc1nn(-c2ccccc2)c(-n2cccc2)c1C(=O)O,8.6%

row,SMILES,inhibition
1,CSCCC(Nc1ccc(S(=O)(=O)N2CCOCC2)cc1[N+](=O)[O-])C(=O)OCC(=O)N(C(C)C)C(C)C (stereo unspecified),0.86%
2,CCCc1cc(=O)oc2c(C)c(O)c(CN3CCCCC3)cc12,-0.41%
3,COc1ccc(Cl)cc1NC(=O)[C@@H]1CCCN1C(=O)c1cccs1,-3.13%
4,Cc1ccc(NC(=O)NC(=O)N(C2CCCCC2)S(=O)(=O)c2ccccc2)cc1,1.91%
5,COc1cc2c(cc1O)[C@H](Cc1ccc(Oc3cc(C[C@@H]4NCCc5cc(OC)c(O)cc54)ccc3O)cc1)NCC2,1.51%
6,O=C(/C=C\c1cn(-c2ccccc2)nc1-c1cccs1)N1CCOCC1,13.8%
7,COc1ccc(C2NC(=S)NC3=C2CCc2ccccc23)cc1OC (stereo unspecified),-4.17%
8,Cc1ccc(OCC(=O)OC(C)CN(C)Cc2ccccc2)cc1 (stereo unspecified),-4.66%
9,N#Cc1cccc(NC(=O)COC(=O)c2ccccc2C(=O)c2ccc(Cl)c([N+](=O)[O-])c2)c1,68.1% (active)
10,O=C(CSc1nc2ccc([N+](=O)[O-])cc2[nH]1)c1ccc(Cl)cc1,5.51%
11,O=C(COC(=O)C1CC2C=CC1C2)Nc1ccccc1 (stereo unspecified),-0.08%
12,CC(NC(=S)Nc1ccc(S(N)(=O)=O)cc1)c1ccc2c(c1)OCO2 (stereo unspecified),4.43%
13,O=C(NCCOCc1ccc(Cl)cc1)c1ncn[nH]1,6.29%
14,Cc1cc(-c2n[nH]c(=S)n2/N=C/C(Br)=C/c2ccccc2)n[nH]1,34.7% (active)
15,Cc1cc(Br)ccc1SCC(=O)OCC(=O)NCc1ccc2c(c1)OCO2,1.98%
16,Nc1nc(SCC(=O)NCCN2CCOCC2)nc2sc3c(c12)CCC3,15.2%
17,COc1ccc(-c2nn(C)c(=O)c3ccccc23)cc1NC(=O)COc1ccccc1,2.22%
18,CCCN(CCC)c1c([N+](=O)[O-])c(=O)oc2ccccc12,7.9%
19,CC(=O)N/C(=C/c1ccc(OC(F)F)cc1)C(=O)O,-1.23%
20,O=C1CCCN1CCCNc1ncnc2c1[nH]c1ccccc12,22.8%
21,Cc1nc2ccccc2nc(C)c1=NOCc1ccc(Cl)cc1Cl,10.4%
22,CC(C)(C)OC(=O)N/N=C/c1ccc(C(=O)O)cc1,1.78%
23,Fc1ccc2[nH]c3c(N4CCSCC4)ncnc3c2c1,22.8%

row,SMILES,inhibition
1,CC1=C/C(=N\OS(=O)(=O)c2ccccc2)C=CC1=O,53.5% (active)
2,CC(C)(C)NC(=O)COC(=O)c1cc(Br)ccc1Cl,-2.97%
3,Cc1cc(Oc2ccc(Cl)cc2)nc(SCC(=O)c2ccccc2)n1,-1.42%
4,Cc1ccc(S(=O)(=O)c2ccc(Oc3ccccc3)cc2)cc1,-10.2%
5,COc1cc(OC)cc(-c2nc3ccccc3c(=O)n2NC(=O)c2cccnc2Cl)c1,1.33%
6,CCOC(=O)NC(=O)CSc1nnc(SCCC(=O)O)s1,-4.2%
7,O=C(Nn1c(-c2ccccc2)nc2ccccc2c1=O)c1ccc([N+](=O)[O-])cc1,-0.78%
8,O=C(/C=C/c1ccccc1)Nc1nnc(SCC(=O)c2ccc3ccccc3c2)s1,-9.23%
9,CCc1cccc(C)c1NC(=O)COC(=O)Cc1ccsc1,5.66%
10,CCOC(=O)C1=C(C)NC(=S)NC1c1cccs1 (stereo unspecified),-4.54%
11,Cc1ccc(Nc2nc(CSc3nnc(-c4ccncc4)n3-c3ccccc3C)cs2)cc1,-7.55%
12,CCCCN(CC)C(=O)c1ccc2c(c1)OCO2,-4.88%
13,COc1ccc(NC(=O)CN(Cc2ccccc2)S(C)(=O)=O)cc1OC,-9.1%
14,Clc1ccccc1SCc1nc2ccccc2[nH]1,7.26%
15,Fc1ccc(N2N=C(c3cccs3)CC2c2ccco2)c(F)c1 (stereo unspecified),-13.2%
16,Cc1nnnn1/C(=C\c1ccccc1)C(=O)OCC(=O)N1CC2(C)CC1CC(C)(C)C2 (stereo unspecified),27.3% (active)
17,CCCCc1ccc(NC(=S)N2CCCC(CO)C2)cc1 (stereo unspecified),-8.34%
18,CC(=O)c1c(C)[nH]c(C(=O)NCc2ccc(C)cc2)c1C,-10.3%
19,COc1ccc(NC(=O)/C(Cl)=C(/Cl)S(=O)Cc2ccc(C)cc2)cn1 (stereo unspecified),105% (active)
20,CCn1c(=O)cc(SCC(=O)NCCC2=CCCCC2)c2ccccc21,-16%
21,O=C1Nc2ccccc2C12Nc1ccccc1S2 (stereo unspecified),6.08%
22,Cc1cc(C)c(C#N)c(SCC(=O)NN2CC(=O)N(c3ccccc3F)CC2=O)n1,12.2%
23,COC(=O)N/N=C/c1ccc(-c2ccc(Cl)c(Cl)c2)o1,-7.04%

row,SMILES,inhibition
1,CN(C)c1ccc(C(CNC(=O)c2ccc(F)cc2)c2c[nH]c3ccccc23)cc1 (stereo unspecified),5.85%
2,Nc1nc(CC(=O)CSc2ccc(Cl)cc2)nc(Nc2ccc(F)cc2)n1,5.35%
3,COc1ccc(/C=N/Nc2ncnc3sc4c(c23)CCCC4)cc1O,0.22%
4,Cc1cccc(C(=O)NCC(=O)OCC(=O)N2CC3(C)CC2CC(C)(C)C3)c1 (stereo unspecified),1.61%
5,COCC(C)NC(=O)c1ccc(Cl)c(Cl)c1 (stereo unspecified),27.4% (active)
6,O=C(NNC1CC(=O)N(c2cccc(Cl)c2)C1=O)c1cccnc1 (stereo unspecified),-6.86%
7,FC(F)(F)c1cnc(Oc2ccccc2-c2nnc(-c3ccc(Cl)cc3)o2)c(Cl)c1,99.8% (active)
8,COC(C(=O)Nc1ccc(S(=O)(=O)Nc2ccc(C)c(C)c2)cc1)c1ccccc1 (stereo unspecified),0.51%
9,Fc1ccc2[nH]c3c(N4CCN(Cc5ccc6c(c5)OCO6)CC4)ncnc3c2c1,44.8% (active)
10,COc1ccc(/C=C2/C(=O)OCc3cc(OC)c(OC)cc32)c(OC)c1,2.64%
11,Cc1ccc(CC2S/C(=C(/C#N)C(=O)N3CCOCC3)N(c3ccccc3)C2=O)cc1 (stereo unspecified),-9.98%
12,CC(=O)Nc1cc(C(=O)O)ccc1S(=O)(=O)c1ccc(Cl)cc1,4.42%
13,c1ccc(-c2cc3c(NCC4COc5ccccc5O4)ncnc3s2)cc1 (stereo unspecified),-0.87%
14,Cc1cc(C)cc(OCC(=O)Nc2nc3ccc([N+](=O)[O-])cc3s2)c1,7.65%
15,CC(C)(C)c1ccc(C(=O)CSc2ncn[nH]2)cc1,4.68%
16,O=S(=O)(/N=C(/Nc1ccccc1)c1ccccc1)c1cccs1,-10.3%
17,O=[N+]([O-])c1cc(S(=O)(=O)N2CCCC2)ccc1NN=C1CCCC1,-1.82%
18,COc1ccccc1OCCC(=O)OCC(=O)NCc1ccccc1,-7.36%
19,COc1ccc(C(C(=O)NC2CCCCC2)N(C(=O)CCl)c2ccccc2Cl)cc1 (stereo unspecified),3.18%
20,Cc1ccc(NC(=S)NC(=O)/C=C/c2ccc(Cl)cc2)cc1,-8.1%
21,COc1ccc(Nc2nc(NCc3ccco3)nc(N/N=C/c3ccccc3Cl)n2)cc1,-5.3%
22,Cc1ccc(/C=N\n2c(-c3ccccc3)n[nH]c2=S)s1,5.78%
